This is part of a sample that, as a whole, favours compounds with a hit. Of some 83,000 tested, about 20% had one in any assay.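 For each line, cells grew in 96-well plates with the test compound present at a single concentration for 48 hours.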 Calls of active or inactive are those of the source. How the source made its calls: active means growth percent below 10; inactive means the rest.
Key:
Test in all cases: NCI-60 one-dose screen, 48 h (100 = growth as untreated, 0 = no growth, -100 = all killed)
Conditions in all cases: 10 µM unless noted
SK-MEL-2 melanoma = tested on: SK-MEL-2 melanoma
EKVX NSCLC = tested on: EKVX NSCLC
SN12C renal = tested on: SN12C renal
UO-31 renal = tested on: UO-31 renal
TK-10 renal = tested on: TK-10 renal
ACHN renal = tested on: ACHN renal
CAKI-1 renal = tested on: CAKI-1 renal
A498 renal = tested on: A498 renal
CCRF-CEM leukemia = tested on: CCRF-CEM leukemia
MOLT-4 leukemia = tested on: MOLT-4 leukemia

Measured: growth

CC(=O)Nc1cc2c3c(cccc3c1)-c1ccccc1-2
inactive: SK-MEL-2 melanoma 83.5% | EKVX NSCLC 55.1% | SN12C renal 31.6% | UO-31 renal 19.2% | TK-10 renal 96.3% | ACHN renal 91.5% | CAKI-1 renal 33.5% | A498 renal 58.7% | CCRF-CEM leukemia 21.4% | MOLT-4 leukemia 45.8%

COc1cc(NC(=O)NCc2ccco2)ccc1-c1ccc(NC(=O)NCc2ccco2)cc1OC
inactive: SK-MEL-2 melanoma 76.3% | EKVX NSCLC 73% | SN12C renal 69.4% | UO-31 renal 73.4% | TK-10 renal 37.7% | ACHN renal 60.2% | CAKI-1 renal 105% | A498 renal 65.8% | CCRF-CEM leukemia 61.3% | MOLT-4 leukemia 62.5%

CCSc1ncc(Br)c(Sc2nc(N)nc3nc[nH]c23)n1
inactive: SK-MEL-2 melanoma 73.1% | EKVX NSCLC 36.7% | SN12C renal 80.9% | UO-31 renal 70% | TK-10 renal 72.7% | ACHN renal 77.6% | CAKI-1 renal 57.7% | A498 renal 95.9% | CCRF-CEM leukemia 12.5%
active: MOLT-4 leukemia 3.06%

Cc1nn(-c2ccccc2)cc1/C=C1\SC(N2CCCCC2)=NC1=O
inactive: SK-MEL-2 melanoma 94% | EKVX NSCLC 94.2% | SN12C renal 93% | UO-31 renal 65.1% | TK-10 renal 78.5% | ACHN renal 74.7% | CAKI-1 renal 39.8% | CCRF-CEM leukemia 43.6% | MOLT-4 leukemia 58.6%

CC1CN(CC(O)c2ccc(Br)cc2)CCO1 (stereo not drawn)
inactive: SK-MEL-2 melanoma 103% | EKVX NSCLC 120% | SN12C renal 110% | UO-31 renal 85.4% | TK-10 renal 110% | ACHN renal 106% | CAKI-1 renal 103% | CCRF-CEM leukemia 102% | MOLT-4 leukemia 97%

CC1C(C)N(C(=O)CCl)c2ccccc2N1C(=O)CCl (stereo not drawn)
active: SK-MEL-2 melanoma -40.9% | EKVX NSCLC -60% | SN12C renal -26.6% | UO-31 renal -84.8% | TK-10 renal -87.4% | ACHN renal -91.5% | CAKI-1 renal -79.7% | A498 renal -83.5% | CCRF-CEM leukemia -34.6% | MOLT-4 leukemia -26.5%

CCCCN1c2nc3ccccc3cc2Sc2cc3ccccc3nc21
inactive: SK-MEL-2 melanoma 61.9% | EKVX NSCLC 85.1% | SN12C renal 102% | UO-31 renal 22% | TK-10 renal 108% | ACHN renal 107% | CAKI-1 renal 460% | A498 renal 116% | CCRF-CEM leukemia 89.2% | MOLT-4 leukemia 103%

O=c1[nH]cc(Nc2cc(Cl)c3nonc3c2[N+](=O)[O-])c(=O)[nH]1
inactive: SK-MEL-2 melanoma 20% | EKVX NSCLC 34% | SN12C renal 107% | UO-31 renal 89.3% | TK-10 renal 125% | ACHN renal 92.9% | CAKI-1 renal 27% | CCRF-CEM leukemia 106% | MOLT-4 leukemia 91.1%

CC[C@@H](c1ccc(O)c(O)c1)[C@@H](CC)c1ccc(O)c(O)c1
active: UO-31 renal -1.68% | ACHN renal 9.03% | CAKI-1 renal 6.55% | CCRF-CEM leukemia 7.86%
inactive: SK-MEL-2 melanoma 93.6% | EKVX NSCLC 117% | SN12C renal 99.8% | TK-10 renal 97% | MOLT-4 leukemia 59.9%

N#Cc1c(-c2ccccc2)cc(-c2ccccc2)n(CCCC(=O)O)c1=O
inactive: SK-MEL-2 melanoma 97.8% | EKVX NSCLC 94% | SN12C renal 96.2% | UO-31 renal 85.8% | TK-10 renal 124% | ACHN renal 97.8% | CAKI-1 renal 97.1% | CCRF-CEM leukemia 104% | MOLT-4 leukemia 97.3%

Oc1ccccc1/C=N/N1CCCCCC1
inactive: SK-MEL-2 melanoma 103% | EKVX NSCLC 115% | SN12C renal 93.6% | UO-31 renal 83.1% | TK-10 renal 103% | ACHN renal 105% | CCRF-CEM leukemia 76% | MOLT-4 leukemia 95.1%

O=C1NC(=O)/C(=C/c2ccc(Cl)cc2Cl)N1
inactive: SK-MEL-2 melanoma 103% | EKVX NSCLC 77.4% | SN12C renal 107% | UO-31 renal 80.7% | TK-10 renal 110% | ACHN renal 109% | CAKI-1 renal 102% | CCRF-CEM leukemia 92.3% | MOLT-4 leukemia 94.5%

Clc1ccc2nc(CI)c(CI)nc2c1
inactive: SK-MEL-2 melanoma 82.5% | EKVX NSCLC 90.1% | SN12C renal 59.4% | TK-10 renal 88.3% | ACHN renal 87.7% | A498 renal 118%
active: UO-31 renal -31.8% | CCRF-CEM leukemia 4.15% | MOLT-4 leukemia -27.4%

COc1ccc(C(=O)COc2cccc(/C=C3\COc4ccc5ccccc5c4C3=O)c2)cc1
active: UO-31 renal -29.5%
inactive: SK-MEL-2 melanoma 52.6% | EKVX NSCLC 45.4% | SN12C renal 68.6% | TK-10 renal 125% | ACHN renal 143% | CAKI-1 renal 71.9% | CCRF-CEM leukemia 13.3% | MOLT-4 leukemia 44.4%

Clc1ccc2c(c1)C(Br)c1cc(Cl)cc(Cl)c1-2 (stereo not drawn)
active: CCRF-CEM leukemia -37.8% | MOLT-4 leukemia -20.2%
inactive: SK-MEL-2 melanoma 95.5% | EKVX NSCLC 46.2% | SN12C renal 27.5% | UO-31 renal 76.6% | TK-10 renal 118% | ACHN renal 99.1% | A498 renal 120%

CCCCCCCCCCN1CCC(N2CCCCC2)CC1
active: SK-MEL-2 melanoma -19.9% | UO-31 renal -86.7% | CCRF-CEM leukemia 6.95% | MOLT-4 leukemia -26%
inactive: EKVX NSCLC 37.4% | SN12C renal 45.4% | TK-10 renal 25.2% | ACHN renal 38.2% | A498 renal 74.2%

COCCOCCOCCOCCOc1ccc2c(c1)C(=O)c1nc3ncccc3c(=O)n1-2
inactive: EKVX NSCLC 10.5%
active: SK-MEL-2 melanoma 6.22% | SN12C renal -93% | UO-31 renal -7.56% | TK-10 renal -77.4% | ACHN renal -19.5% | A498 renal -100% | CCRF-CEM leukemia 5.42% | MOLT-4 leukemia -28.7%

O=C1C2C(C(=O)N1CC[Se][Se]CCN1C(=O)C3C(C1=O)[C@H]1C=C[C@@H]3C1)[C@H]1C=C[C@@H]2C1 (stereo partly drawn)
active: SK-MEL-2 melanoma -53.3% | EKVX NSCLC -56% | SN12C renal 3.39% | UO-31 renal -84.4% | TK-10 renal -70.2% | ACHN renal -52.2% | CAKI-1 renal -87.7% | CCRF-CEM leukemia 2.3% | MOLT-4 leukemia 1.28%

CC(=O)Nc1c(Cl)cc2c(c1Cl)Cc1ccccc1-2
inactive: SK-MEL-2 melanoma 93.8% | EKVX NSCLC 64.3% | SN12C renal 90.9% | UO-31 renal 69.2% | TK-10 renal 115% | ACHN renal 100% | CAKI-1 renal 86.1% | CCRF-CEM leukemia 102% | MOLT-4 leukemia 93%

COc1ccc(/C=C/C(=O)c2cccc(NS(C)(=O)=O)c2)cc1
inactive: SK-MEL-2 melanoma 114% | EKVX NSCLC 94.6% | SN12C renal 82.8% | UO-31 renal 48.6% | TK-10 renal 92.2% | ACHN renal 93.4% | A498 renal 101% | MOLT-4 leukemia 40.8%
active: CCRF-CEM leukemia 1.69%

O=C(Oc1cccc2ccccc12)c1ccccc1C(=O)c1ccccc1
inactive: SK-MEL-2 melanoma 97.1% | EKVX NSCLC 80% | SN12C renal 101% | UO-31 renal 60.8% | TK-10 renal 129% | ACHN renal 95.5% | CAKI-1 renal 88.1% | CCRF-CEM leukemia 16% | MOLT-4 leukemia 14.8%

O=C1C=CC(=O)N1c1ccccn1
inactive: SK-MEL-2 melanoma 109% | EKVX NSCLC 118% | SN12C renal 96.2% | UO-31 renal 97.1% | TK-10 renal 113% | ACHN renal 97.4% | CAKI-1 renal 104% | CCRF-CEM leukemia 105% | MOLT-4 leukemia 66.6%

CNNc1ncnc2c1cnn2-c1ccc(S(N)(=O)=O)cc1
inactive: SK-MEL-2 melanoma 98.3% | EKVX NSCLC 106% | SN12C renal 105% | UO-31 renal 94.3% | TK-10 renal 102% | ACHN renal 93% | A498 renal 112% | CCRF-CEM leukemia 81.6% | MOLT-4 leukemia 86.6%

CCOC(=O)c1sc(NC(=O)COc2ccc(/C=C3\CCc4cc(OC)ccc4C3=O)cc2)nc1C
active: CCRF-CEM leukemia -62.6% | MOLT-4 leukemia 7.56%
inactive: SK-MEL-2 melanoma 62.3% | EKVX NSCLC 90.6% | SN12C renal 86.2% | UO-31 renal 14.5% | TK-10 renal 115% | ACHN renal 103% | CAKI-1 renal 76.7%

COc1ccc2c(c1)CC[C@@H]1[C@@H]2CC[C@]2(C)[C@@H](O)C(=O)C[C@@H]12
inactive: SK-MEL-2 melanoma 107% | EKVX NSCLC 102% | SN12C renal 96.1% | UO-31 renal 85.2% | TK-10 renal 109% | ACHN renal 94.9% | CAKI-1 renal 97.4% | CCRF-CEM leukemia 91.8% | MOLT-4 leukemia 90.8%

NS(=O)(=O)c1ccc(-n2ncc3c(SCc4ccccc4)ncnc32)cc1
inactive: SK-MEL-2 melanoma 99.8% | EKVX NSCLC 107% | SN12C renal 98.8% | UO-31 renal 98.5% | TK-10 renal 89.4% | ACHN renal 98% | CAKI-1 renal 26.3% | MOLT-4 leukemia 50.3%

Nc1nc(Nc2ccccc2SSc2ccccc2Nc2nc(N)nc(C(Cl)(Cl)Cl)n2)nc(C(Cl)(Cl)Cl)n1
active: UO-31 renal -38.5% | ACHN renal -25.3%
inactive: SK-MEL-2 melanoma 72.3% | EKVX NSCLC 67.5% | SN12C renal 19.3% | TK-10 renal 116% | CAKI-1 renal 52.2% | CCRF-CEM leukemia 45.5% | MOLT-4 leukemia 46.7%

C[C@]12CC[C@H](O)CC1=CC[C@@H]1[C@@H]2CC[C@]2(C)C(c3cccnc3)=CC[C@@H]12
inactive: SK-MEL-2 melanoma 27.6% | EKVX NSCLC 38.8% | SN12C renal 91% | UO-31 renal 36.9% | TK-10 renal 93.6% | ACHN renal 61% | A498 renal 64.4% | CCRF-CEM leukemia 51.3% | MOLT-4 leukemia 34.1%

Nc1nc(SCc2cccnc2)c2ncn(C3OC(CO)C(O)C3O)c2n1 (stereo not drawn)
inactive: SK-MEL-2 melanoma 109% | EKVX NSCLC 101% | SN12C renal 89.2% | UO-31 renal 72.7% | TK-10 renal 99.5% | ACHN renal 92.2% | CAKI-1 renal 98.6% | CCRF-CEM leukemia 115% | MOLT-4 leukemia 111%

O=C(c1ccccc1)C(CN1CCCCC1)c1ccccc1 (stereo not drawn)
inactive: SK-MEL-2 melanoma 50.1% | EKVX NSCLC 93.8% | SN12C renal 26% | TK-10 renal 10.9%
active: UO-31 renal -36.3% | ACHN renal -12.5% | CAKI-1 renal 1.39% | CCRF-CEM leukemia -20.2% | MOLT-4 leukemia 0.0819%
